In ChEMBL document CHEMBL3988442, “University of Dundee, Small-Polar-MMV Screening Library” (2021):
Screen size: about 48,000 compounds; about 13,000 (27%) showed an effect of 50% or more. This is one part of the list.

What follows are compounds tested on Wolbachia pipientis (assay: Anti-Wolbachia Cell-Based Screen). Details: 5 µM.
Type: functional
Design: scale not given: in the data most compounds retested in dose-response had high values

Compared with `COc1ccc(-c2noc(CNC(C)Cn3cccn3)n2)c(OC)c1` (stereo not given), `COCc1nc(CNc2cccc(-c3ncon3)c2)cs1` is lower in “Percent Effect” value: -1.941% for the first, -4.875% for the second.

First: CNC(=O)COc1cccc(CNC(=O)c2c(C)noc2C(C)C)c1
Second: CNC(=O)COc1cccc(CNC(=O)c2c(C)noc2C)c1
The “Percent Effect” value of the first is higher: 111.4% for the first, 3.18% for the second.

Going from `Cc1noc(C(C)C)c1C(=O)NCc1cccc(N(C)C)c1` to `Cc1noc(C(C)C)c1C(=O)NCc1cccc(CN(C)C)c1`, the “Percent Effect” value rises from -0.3759% to 74.15%.

First: Cc1noc(C(C)C)c1C(=O)NS(=O)(=O)c1cccnc1
Second: COc1cccc(S(=O)(=O)NC(=O)c2c(C)noc2C(C)C)c1
The “Percent Effect” value of the first is lower: -12.13% for the first, -5.099% for the second.

First: CNC(=O)COc1cccc(CNCc2c(C)noc2C)c1
Second: COCc1cccc(CNC(=O)c2c(C)noc2C(C)C)c1
The “Percent Effect” value of the first is lower: -88.14% for the first, 76.98% for the second.

Compared with `Cc1nc(-c2cnn(C)c2)sc1C(=O)NCc1cccc(CN(C)C)c1`, `Cc1noc(C(C)C)c1C(=O)NCc1cccnc1` is higher in “Percent Effect” value: 4.14% for the first, 107.3% for the second.

Going from `Cc1noc(C)c1C(=O)N(C)C(C)c1cccnc1` (stereo not given) to `COc1cc(CNC(=O)c2c(C)noc2C(C)C)ccn1`, the “Percent Effect” value rises from 4.505% to 8.071%.

Going from `CNC(=O)CC1CCN(C(=O)Nc2ccc(-c3cc[nH]n3)cc2)CC1` to `CN(CCO)c1ncc(-c2ccc(NC(=O)[C@@H]3CCCCN3)cc2)cn1`, the “Percent Effect” value rises from 6.092% to 112.4%.

Going from `CCOCC(=O)NCC(CC)(OC)c1ccccc1` (stereo not given) to `C=C(C)COc1ccccc1C(=O)NCCc1nncn1C`, the “Percent Effect” value falls from 1.259% to -0.8083%.

Going from `CS(=O)(=O)N1CCCCC12CCN(c1nncs1)CC2` to `CC(CNC(=O)Nc1cn[nH]c1)N1CCCC1` (stereo not given), the “Percent Effect” value rises from -20.36% to 127.7%.

Compared with `O=C(NCc1cc[nH]n1)NCC(c1ccc(F)cc1)N1CCOCC1` (stereo not given), `O=C(NCC(c1ccc(F)cc1)N1CCOCC1)Nc1cn[nH]c1` (stereo not given) is higher in “Percent Effect” value: 5.34% for the first, 114.1% for the second.

Going from `Cc1ccc(C(CNC(=O)Nc2cn[nH]c2)N2CCOCC2)o1` (stereo not given) to `COc1ccc(C(CNC(=O)Nc2cn[nH]c2)N2CCOCC2)cc1` (stereo not given), the “Percent Effect” value falls from 59.24% to -0.482%.

Compared with `O=C(NCC(c1ccccc1)N1CCOCC1)Nc1cn[nH]c1` (stereo not given), `CC(CNC(=O)Nc1cn[nH]c1)N1CCOCC1` (stereo not given) is lower in “Percent Effect” value: 127.8% for the first, 3.391% for the second.

Compared with `CC(CNC(=O)Nc1cn[nH]c1)N1CCc2ccccc2C1` (stereo not given), `CC(C)C(CNC(=O)Nc1cn[nH]c1)N1CCOCC1` (stereo not given) is higher in “Percent Effect” value: -5.86% for the first, 97.51% for the second.

First: Cc1ccc(C(CNC(=O)NCc2cc[nH]n2)N2CCOCC2)o1 (stereo not given)
Second: CCC(CC)C(CNC(=O)Nc1ccc(C)cc1)N1CCOCC1 (stereo not given)
The “Percent Effect” value of the first is lower: -7.152% for the first, 4.516% for the second.

First: CCn1c(CN(C)C)nnc1C1CCN(Cc2ccc(Cl)cc2F)CC1
Second: CN(C)Cc1ccc(C2CCCCN2C(=O)c2cccnn2)cc1 (stereo not given)
The “Percent Effect” value of the first is higher: -5.252% for the first, -5.621% for the second.

Compared with `Cc1ccc2c(c1)nc1n2[C@@H](CNC(=O)c2ccccn2)COC1`, `CC(C)N(C)S(=O)(=O)c1ccc2c(c1)CCN(C(=O)c1ccccn1)C2` is higher in “Percent Effect” value: 6.729% for the first, 85.52% for the second.

Going from `Cc1noc(C)c1CC(=O)NCC(C(C)C)N1CCOCC1` (stereo not given) to `COc1c(CNC2CCN(C(=O)C(C)C)CC2)c(C(C)C)nn1C`, the “Percent Effect” value rises from -3.487% to 121.5%.

First: CC(C)C(c1cccnc1)N(C)C(=O)Cc1ccc(O)cc1 (stereo not given)
Second: CN(C)C(=O)Cc1ccc(NC(=O)NC2CCCC2)cc1
The “Percent Effect” value of the first is lower: -17.69% for the first, 20.91% for the second.

Going from `C=C(C)COc1cccc(C(=O)NCCCc2nnn[nH]2)c1` to `C=C(C)COc1ccccc1C(=O)NCCCc1nnn[nH]1`, the “Percent Effect” value rises from 109% to 115.9%.

Going from `C=C(C)COc1cccc(C(=O)N(C)C(C)c2c(C)n[nH]c2C)c1` (stereo not given) to `C=C(C)COc1ccccc1C(=O)N(C)C(C)c1c(C)n[nH]c1C` (stereo not given), the “Percent Effect” value falls from -12.59% to -35.55%.

Going from `C=C(C)COc1cccc(C(=O)NC(C)c2nnn[nH]2)c1` (stereo not given) to `CCC(=O)c1ccc(OCC(=O)NC(C)c2nnn[nH]2)cc1` (stereo not given), the “Percent Effect” value falls from 104.4% to -5.336%.

Going from `CN(CCCNC(=O)c1cccc(OCC(N)=O)c1)CC(F)(F)F` to `C=C(C)COc1cccc(C(=O)N(CC)Cc2nccn2C)c1`, the “Percent Effect” value falls from 0.5585% to 0.123%.

Compared with `CN1Cc2ccccc2CC1C(=O)N1CCN(CCS(C)(=O)=O)CC1` (stereo not given), `COCCNS(=O)(=O)c1ccc2c(c1)CCN(C(=O)c1cncn1C)C2` is lower in “Percent Effect” value: 0.38% for the first, -12.86% for the second.

First: CS(=O)(=O)c1ccc(OCCNCc2cccc(Cl)c2)cc1
Second: CS(=O)(=O)CCNCc1ccc(OCc2ccccn2)cc1
The “Percent Effect” value of the first is higher: 6.711% for the first, -3.882% for the second.

First: CC1CCN(C(=O)C(C)N2CCc3[nH]nc(C(F)(F)F)c3C2)CC1 (stereo not given)
Second: COc1c(CNC2CCN(C(=O)C3CC3)CC2)c(C(C)C)nn1C
The “Percent Effect” value of the first is lower: -0.1757% for the first, 2.531% for the second.

Going from `CN(C)c1ncc(-c2ccc(NC(=O)[C@@H]3CCCCN3)cc2)cn1` to `COc1ccc(NC(=O)c2cnc(N(C)C3CCCCC3)nc2N)cc1`, the “Percent Effect” value falls from 109.4% to -20.25%.

Going from `CN(C)C(=O)Cc1ccc(NC(=O)NC2CCCCC2)cc1` to `CCOc1cccc(CCNC(=O)NC2CCc3[nH]ncc3C2)n1` (stereo not given), the “Percent Effect” value falls from 10.45% to 4.598%.

Going from `Cc1cc(CNC2(CO)CCOCC2)ccc1Br` to `COCCNS(=O)(=O)c1cccc2c1CN(C(=O)c1cnccn1)CC2`, the “Percent Effect” value falls from -0.9175% to -8.732%.

Compared with `CC(C)c1nc(-c2cc(C(=O)NCCCO)c3ccccn23)cs1`, `CC(C(=O)N1CCc2ccccc2C1)N(C)Cc1cscn1` (stereo not given) is lower in “Percent Effect” value: -2.585% for the first, -9.272% for the second.

Compared with `COc1c(CNC2CCN(C(C)(C)C)CC2)c(C(C)C)nn1C`, `COc1c(CNC2CCC(O)CC2)c(C(C)C)nn1C` (stereo not given) is higher in “Percent Effect” value: 2.143% for the first, 106.7% for the second.

Going from `CC(C)C(=O)N1CCC(NCc2c(C(C)C)nn(C)c2N(C)C)CC1` to `CC(C)c1nn(C)c(N(C)C)c1CNC1CCC(O)CC1` (stereo not given), the “Percent Effect” value rises from -18.23% to 13.16%.

First: O=C1CC(N(C(=O)c2csc(-c3ccccc3)n2)C2CC2)C(=O)N1 (stereo not given)
Second: CC(C)N(C)S(=O)(=O)c1ccc2c(c1)CCN(C(=O)c1cnccn1)C2
The “Percent Effect” value of the first is lower: -6.994% for the first, 109.6% for the second.

First: Cc1ccc2c(n1)N(CCN(C)C)CCN(C(=O)c1cscn1)C2.O=C(O)C(F)(F)F.O=C(O)C(F)(F)F
Second: CC(C)N(C)S(=O)(=O)c1ccc2c(c1)CCN(C(=O)c1cscn1)C2
The “Percent Effect” value of the first is lower: 28.27% for the first, 99.31% for the second.

Compared with `CC(C)N(C)S(=O)(=O)c1ccc2c(c1)CCN(C(=O)c1cccnn1)C2`, `CC(C)N(C)Cc1noc2c1CN(C(=O)c1cnccn1)CC2` is lower in “Percent Effect” value: 105.4% for the first, -8.266% for the second.
